The list is not random: actives were taken first. Their share in the collection is about 15%.
HCMV inh = inhibitors of human cytomegalovirus; hit rate 4.5% among 410,000; activity change, negative = inhibition, % at 57.5 µM; HFF cells, HCMV-luciferase reporter, 72 h; active compounds read low; in the data active = activity change below about -60%; inconclusive = no clear call, values can overlap the other calls; inactive = above about -39%
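Inhibition of viral replication was scored as loss of reporter luminescence in HFFs infected with HCMV-luciferase (MOI 1 PFU/cell) for 72 h; compounds tested at 2 doses, normalized to buffer and Salinomycin controls.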
SARS PLpro yeast = blocks SARS-CoV papain-like protease in a yeast assay; S. cerevisiae expressing SARS-CoV PLpro, growth rescue; Potency, µM (top dose mostly 32.9 µM), most hits filed as activators; hit rate 0.19% among 330,000; AID 485353; calls by dose curve; note: nearly all actives have a fitted effect of over 55% in size
Pf growth 96h = inhibits malaria parasite growth, 96 h | P. falciparum luciferase reporter growth, 96 h | Potency, µM (titrated, usually from 28.7 µM), actives largely listed as inhibitors | hit rate 6.9% among 320,000 | AID 504834
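Luminescence readout: decreased luciferase signal marks inhibited growth of reporter-expressing P. falciparum in infected red cells (2% hematocrit, 0.05% parasitemia final), exposed to compound two generations (96 h, 37 C, 5% CO2).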
Pf growth 48h = P. falciparum growth inhibition at 48 hours (one generation) | P. falciparum luciferase growth in erythrocytes, 48 h | Potency, µM (series often up to 28.7 µM), hits mostly inhibitors | hit rate 5.9% among 310,000 | AID 504832
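Compounds are pin-transferred into medium, infected erythrocytes (2% hematocrit, 0.1% parasitemia final) are added, and plates sit one parasite generation at 37 C in 5% CO2. Detection reagent is then added and luminescence measured.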
HCV inhibitor = HCV inhibition; Huh7.5.1 HCVcc-Cre infection, luciferase reporter, 44 h; Potency, µM (doses to about 41.8 µM), actives largely listed as inhibitors; hit rate 3.4% among 340,000
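HCVcc-Cre virus at an moi near 0.5 was added right after compound to cells cultured 4 h from seeding (1,000 cells/well). Luciferase activity was determined 44 h later, 15 min after substrate addition at RT.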
Sm TGR inh = S. mansoni TGR enzyme inhibition. Q962Y6. purified TGR, DTNB reduction, TNB absorbance 405 nm. Potency, µM (titrated, usually from 114 µM), most hits filed as inhibitors. hit rate 3% among 360,000. AID 485364; note: nearly all actives have a fitted effect of over 60% in size
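First, TGR (20 nM dispensed) and NADPH were mixed with compound. Second, a 15 min room-temperature incubation followed. Third, further NADPH and then DTNB were added to start the reaction. Finally, TNB absorbance was monitored kinetically.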
Large screens that a line does not name were inactive. Unless noted, calls come from the whole dose curve; as a rule, active = well fitted curve in the direction sought with a large enough effect; inconclusive = small, poorly fitted or top-dose-only effect, or another doubt; inactive = no such curve, though single readings can be large; an effect the other way counts as inactive or inconclusive.

CC1(C)CC(=O)C2=C(C1)OC1=C(C(=O)CC(C)(C)C1)C2c1ccc(O)c([N+](=O)[O-])c1	Pf growth 96h inconclusive, Pf growth 48h inconclusive
C[C@@H]1CN([C@@H](C)CO)C(=O)CCCn2nncc2CO[C@H]1CN(C)S(=O)(=O)c1cccs1	none (no result: SARS PLpro yeast, Pf growth 96h, Pf growth 48h, HCV inhibitor, Sm TGR inh)
Cc1ccc(OCC(=O)Nc2ccc(C)c(S(=O)(=O)N3CCCCCC3)c2)c([N+](=O)[O-])n1	Pf growth 96h inconclusive, Pf growth 48h inconclusive, HCV inhibitor inconclusive
CN(C(=O)c1ccc2c(c1)SC1=NS(=O)(=O)CCN12)C(c1ccccc1)c1ccccc1	Pf growth 96h 12µM, Pf growth 48h 12µM
CC1(C)CC(C(CC(=O)O)c2ccccc2)CCO1 (stereo unspecified)	none
O=C(CNc1ccccc1)N/N=C/c1ccc([N+](=O)[O-])cc1	none
N#Cc1ccccc1S(=O)(=O)Nc1ccc2c(c1)C(=O)OC2	none
Cc1ccc(CN2CCN(Cc3cnn(-c4ccc(F)cc4)c3)CC2CCO)o1 (stereo unspecified)	Pf growth 96h inconclusive
COCCNC(=O)c1nn2c(C(F)(F)F)cc(-c3ccccc3)nc2c1Cl	none
COc1ccc(NS(=O)(=O)c2cc(NC(=O)CC(C)(C)C)ccc2N2CCCC2)cc1	Pf growth 96h 13µM, Pf growth 48h 10µM
CCOC(=O)c1nn(-c2ccccc2F)c(-c2ccccc2)c1C(=O)c1ccccc1	Pf growth 96h inconclusive, Pf growth 48h inconclusive, HCV inhibitor inconclusive
Cc1cccc(-c2nc(CS(=O)CC(=O)N3CC(C)CC(C)C3)c(C)o2)c1 (stereo unspecified)	Sm TGR inh 35µM
COC(=O)c1c(-c2ccc(Cl)cc2)noc1N1CCN(c2cccc(OC)c2)CC1	HCMV inh -72 (no result: SARS PLpro yeast, Pf growth 96h, Pf growth 48h, HCV inhibitor)
COc1ccccc1NC(=O)N(Cc1ccco1)Cc1cc2c(C)ccc(C)c2[nH]c1=O	Pf growth 48h inconclusive, HCV inhibitor inconclusive, Sm TGR inh 32µM
Cc1ccc(N(C)S(=O)(=O)c2cccc(C(=O)NCC(c3cccs3)N3CCOCC3)c2)cc1 (stereo unspecified)	Pf growth 96h inconclusive, Pf growth 48h 11.7µM, HCV inhibitor inconclusive
CCCCn1c(N)c(N(CCOC)C(=O)c2ccc(-c3ccc(C(C)=O)cc3)o2)c(=O)[nH]c1=O	Pf growth 96h inconclusive, Pf growth 48h inconclusive, Sm TGR inh inconclusive
CCOC(=O)c1sc2nc(N3CCCC3)c3c(c2c1N)CC(C)(C)OC3	HCV inhibitor inconclusive (no result: Pf growth 96h, Pf growth 48h)
CC(C)(C)c1nc(SCC(=O)NC2CCCC2)c2ccccc2n1	none
Cc1ccc(S(=O)(=O)NC(=O)NCc2ccccc2)cc1	none (no result: Pf growth 96h, Pf growth 48h)
COc1ccc(C2=NOC(COc3ccc4c(C)cc(=O)oc4c3)C2)c(OC)c1 (stereo unspecified)	HCMV inh -69, Pf growth 96h inconclusive, Pf growth 48h inconclusive, HCV inhibitor inconclusive
CCOCCOCCC(C(=O)OCC)P(=O)(c1ccccc1)c1ccccc1 (stereo unspecified)	none (no result: Pf growth 48h)
Cc1ccc(Cn2nnc3c(=O)[nH]c(C4CCN(C(=O)c5cccs5)CC4)nc32)cc1	Pf growth 48h 13.1µM (no result: HCMV inh)
Cc1ccc(CNC(=O)C2c3ccccc3C(=O)N3CCc4ccccc4C23)o1 (stereo unspecified)	Pf growth 96h inconclusive, Sm TGR inh 5.6µM
Cc1cccc(NC(=O)C2CCCN(c3ncnc4c3nc3n4CCCCC3)C2)n1 (stereo unspecified)	Pf growth 96h inconclusive, Pf growth 48h inconclusive
C=CCN(Cc1cccc(OC)c1OC)C(=O)Oc1ccccc1	none
O=C(CSc1n[nH]c(-c2ccco2)n1)N1c2ccccc2Sc2ccccc21	Pf growth 48h inconclusive, Sm TGR inh 35µM
COc1ccc(-c2noc(-c3ccc(N4CCN(c5ccccc5OC)CC4)c([N+](=O)[O-])c3)n2)cc1	none (no result: SARS PLpro yeast, Pf growth 96h, Pf growth 48h, HCV inhibitor)
CCN(CC)CCNc1ncnc2c1sc1nc(N3CCOCC3)c3c(c12)CC(C)(C)SC3	Pf growth 96h 5.2µM, Pf growth 48h inconclusive
Cc1nc(N)c(CC(Br)CBr)c(Cl)n1 (stereo unspecified)	HCMV inh -68.5, Pf growth 96h inconclusive, Pf growth 48h 0.0738µM
CCC(C)(C)n1nnnc1CN(Cc1cccs1)Cc1cc2cc(OC)ccc2[nH]c1=O	HCMV inh inconclusive, Pf growth 48h 13.1µM (no result: Pf growth 96h)
CCN(C(=O)COC(=O)c1cc(C)n(-c2ccc(F)cc2)c1C)C1CCS(=O)(=O)C1 (stereo unspecified)	Pf growth 48h inconclusive
O=C(COc1ccc(Cl)cc1)N(c1ccc(Cl)cc1)C1CN2CCC1CC2 (stereo unspecified)	Pf growth 96h inconclusive, HCV inhibitor 25µM
COc1ccccc1N1CCN(C(=O)c2ccc3c(c2)CCN3S(=O)(=O)c2ccccc2)CC1	HCMV inh inconclusive, Pf growth 96h inconclusive, Pf growth 48h 8.28µM, HCV inhibitor 12.6µM
O=C(O)c1cc([N+](=O)[O-])cc([N+](=O)[O-])c1N1CCN(c2cccc(C(F)(F)F)c2)CC1	none
O=c1[nH]c(CN(CCO)CCO)nc2c1C1(CCCCC1)Cc1ccccc1-2	Sm TGR inh inconclusive

Screening data: PubChem, National Center for Advancing Translational Sciences (NCATS)
